Measured values as given in PubChem BioAssay.
A number with no mark means an inactive call.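 How the source made its calls: active means luciferase signal above three times the same-plate solvent-only control wells; inactive means the rest.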

biological target: Mitogen-activated protein kinase 7 (Homo sapiens) (UniProt Q13164); experiment: ERK5 transactivation activators in reporter cells, primary screen, cell-based, HTS (AID 1508626); conditions: HeLa Gal4-ERK5 transactivation, 18 h, at 5 µM, hits give high values;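 further: luciferase driven by Gal4-ERK5 fusion binding five Gal4 sites before minimal TATA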
Sequence (Q13164 whole entry, looked up, the tested form may be a part): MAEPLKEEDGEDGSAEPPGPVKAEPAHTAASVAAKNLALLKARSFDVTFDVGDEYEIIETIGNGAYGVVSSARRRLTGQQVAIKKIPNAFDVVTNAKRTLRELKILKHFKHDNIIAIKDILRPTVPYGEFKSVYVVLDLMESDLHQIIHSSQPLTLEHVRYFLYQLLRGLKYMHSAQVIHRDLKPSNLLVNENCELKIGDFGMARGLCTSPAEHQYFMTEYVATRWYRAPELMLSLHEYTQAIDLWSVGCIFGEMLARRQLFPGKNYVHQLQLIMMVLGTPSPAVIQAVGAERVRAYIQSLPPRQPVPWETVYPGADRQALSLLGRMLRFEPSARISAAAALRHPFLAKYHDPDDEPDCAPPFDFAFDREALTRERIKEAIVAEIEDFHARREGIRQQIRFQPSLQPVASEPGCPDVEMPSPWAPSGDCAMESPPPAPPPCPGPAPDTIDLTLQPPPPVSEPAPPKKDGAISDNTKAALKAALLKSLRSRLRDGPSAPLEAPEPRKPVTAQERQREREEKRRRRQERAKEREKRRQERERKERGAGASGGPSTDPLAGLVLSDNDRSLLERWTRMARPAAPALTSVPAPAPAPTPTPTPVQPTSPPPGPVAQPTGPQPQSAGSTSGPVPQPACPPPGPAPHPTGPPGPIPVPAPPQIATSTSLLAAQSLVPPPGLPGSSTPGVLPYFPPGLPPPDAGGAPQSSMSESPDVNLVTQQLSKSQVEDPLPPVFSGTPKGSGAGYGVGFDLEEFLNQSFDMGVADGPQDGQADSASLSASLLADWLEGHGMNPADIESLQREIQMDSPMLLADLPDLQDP

Structure (SMILES)	luciferase signal
CC1=CC(=O)CC(C)(C)C1(O)/C=C/C(C)=C\C(=O)O (stereo not given)	48 AU
C=CCSC[C@H](N)C(=O)O	44 AU
C[C@H](CCC(=O)O)[C@H]1CC[C@H]2[C@@H]3CC[C@@H]4CCCC[C@]4(C)[C@H]3CC[C@]12C	36 AU
CCCCCCCCCCCC[C@@H](C(=O)O)[C@H](C)C(=O)O	32 AU
CC(C)(O)[C@H]1CC[C@]2(C)[C@H]3CC[C@@H]4[C@@]5(C)CCCC(C)(C)[C@@H]5[C@@H](O)C[C@@]4(C)[C@]3(C)CC[C@@H]12	84 AU
CC(=O)N[C@@H](Cc1c[nH]c2ccccc12)C(N)=O	80 AU
O=c1cc(-c2cccc(O)c2)oc2ccc(O)cc12	124 AU
COC(=O)C[C@H]1C(C)(C)C(=O)[C@@H]2CC3C4=CC(=O)O[C@@H](c5ccoc5)[C@]4(C)CCC3[C@@]1(C)C2=O (stereo not given in full)	24 AU
COc1cc(-c2cc(=O)c3c(O)c(OC)c(OC)c(OC)c3o2)cc(OC)c1OC	40 AU
CC(=O)O[C@H]1CC[C@]2(C)[C@H]3CC=C4[C@@H]5CC(C)(C)CC[C@]5(C)CC[C@@]4(C)[C@]3(C)CC[C@H]2C1(C)C	64 AU
CC(C)=CCC[C@@H](C)[C@@H]1CC[C@]2(C)C3=C(CC[C@@]12C)[C@@]1(C)CC[C@H](O)C(C)(C)[C@@H]1CC3	68 AU
C[C@H](CCC(=O)O)[C@H]1CC[C@H]2[C@@H]3CC[C@@H]4C[C@H](O)CC[C@]4(C)[C@H]3C=C[C@]12C	16 AU
NCCC(=O)c1ccccc1N	88 AU
CC(C)=CCC/C(C)=C/CC/C(C)=C/CC/C(C)=C/CO	0 AU
COC(=O)CC[C@@H](C)[C@H]1CC[C@H]2[C@@H]3CC[C@@H]4C[C@H](O)CC[C@]4(C)[C@H]3C[C@H](O)[C@]12C	108 AU
